Data taken from PubChem BioAssay (NCATS).
A number with no mark means an inactive call. Results filed as inconclusive are left out. Activity calls are given as the source filed them. Unless noted, calls come from the whole dose curve; as a rule, active = well fitted curve in either direction with a large enough effect (not every such curve was filed as active); inconclusive = small, poorly fitted or top-dose-only effect, or another doubt; inactive = flat fitted curve, though single readings scatter.

What was measured:
[1] = AP1 Signaling Pathway (AID 357); conditions: ME-180 AP-1-bla reporter, EGF-induced, beta-lactamase ratio, 5 h; at 17.2 µM (top of the series) unless noted;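 note: ME-180 reporter cells stimulated with EGF at its EC50 level; % is set by controls: 0 for no effect and ±100 for the full control effect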
Procedure, shortened: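 AP-1-bla ME-180 cells, Opti-MEM + 0.5% dialyzed FBS, plated overnight 37 °C. Cpd titration + EC50 EGF, 5 h 37 °C. CCF4 2.5 h RT; ex 405, em 460/530 ratio → %activity, AC50.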

[2] = NFAT Signaling Pathway (AID 444); conditions: Jurkat NFAT-bla M1, carbachol, beta-lactamase ratio, 5 h; at 17.2 µM (top of the series) unless noted;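 note: carbachol stimulus at about its EC50 of 1 µM final; % is set by controls: 0 for no effect and ±100 for the full control effect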
Procedure, shortened: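 Read-out: CCF4 FRET ratio (460 nm/530 nm) after 1 h RT dye loading, used for %activity and AC50 from titration series. Cells: Jurkat NFAT-β-lactamase/M1 line, treated with compound plus 1 uM carbachol for 5 h, 37 °C.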

[3] = Stat Signaling Pathway (AID 446); conditions: ME-180 SIE beta-lactamase reporter, IL-6 stimulated, 5 h; at 17.2 µM (top of the series) unless noted;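 note: ME-180 cervical cancer cells given 40 pM IL-6 alongside compound; SIE-controlled beta-lactamase reporter measured as 460/530 nm FRET emission ratio; % is set by controls: 0 for no effect and ±100 for the full control effect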
Procedure, shortened: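 ME-180 SIE-bla cells; overnight plating; cpd + IL-6 40 pM, 5 h, 37 C; LiveBLAzer 2.5 h RT; 460/530 nm emission ratio. Normalized to 300 pM IL-6 and 125 nM JAK inhibitor controls.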

[4] = target: Glucocorticoid receptor (Homo sapiens) (UniProt P04150); test: GR-GFP Redistribution (AID 450;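 active = compounds whose dose series gives a full or clear partial fitted curve of increased nuclear translocation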; note: potency is the fitted concentration of half-maximal effect)
Chain of Glucocorticoid receptor (Homo sapiens) (P04150 whole entry, looked up): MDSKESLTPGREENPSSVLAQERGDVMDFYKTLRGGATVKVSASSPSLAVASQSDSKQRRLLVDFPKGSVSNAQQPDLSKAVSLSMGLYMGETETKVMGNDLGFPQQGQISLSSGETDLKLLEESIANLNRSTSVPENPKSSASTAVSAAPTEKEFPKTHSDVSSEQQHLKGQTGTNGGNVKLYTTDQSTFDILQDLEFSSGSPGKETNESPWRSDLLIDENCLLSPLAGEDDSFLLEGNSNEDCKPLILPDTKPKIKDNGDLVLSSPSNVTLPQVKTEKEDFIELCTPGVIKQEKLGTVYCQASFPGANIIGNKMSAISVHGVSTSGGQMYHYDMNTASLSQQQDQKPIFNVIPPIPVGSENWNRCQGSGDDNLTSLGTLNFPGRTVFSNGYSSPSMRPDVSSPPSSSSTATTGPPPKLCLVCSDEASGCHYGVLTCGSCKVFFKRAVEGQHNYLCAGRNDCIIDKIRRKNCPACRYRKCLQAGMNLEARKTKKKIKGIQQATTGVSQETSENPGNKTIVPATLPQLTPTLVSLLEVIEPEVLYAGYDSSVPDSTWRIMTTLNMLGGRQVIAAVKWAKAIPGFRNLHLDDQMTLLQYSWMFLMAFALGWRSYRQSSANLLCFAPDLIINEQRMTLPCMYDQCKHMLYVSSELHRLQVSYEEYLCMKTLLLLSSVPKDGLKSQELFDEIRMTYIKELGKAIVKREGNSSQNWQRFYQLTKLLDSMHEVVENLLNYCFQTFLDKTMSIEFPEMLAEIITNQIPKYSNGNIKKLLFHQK

Structure (SMILES) | activity change, negative = inhibition [1] | activity change, negative = inhibition [2] | activity, negative = inhibition [3] | Potency [4]
Cc1cc2c(c(=O)o1)C(Cc1ccccc1)C(C#N)=C(N)O2 (centres undefined) | 4.23% | 9.9% | -12.4% | > 20.6 µM
CC(O)CNc1nc2c(c(=O)n(C)c(=O)n2C)n1Cc1cccc(C(F)(F)F)c1 (centres undefined) | -10.4% | 4.56% | -0.279% | > 20.6 µM
Fc1ccccc1/C=N/n1cnnc1 | 3.64% | 1.1% | 2.69% | > 20.6 µM
CCO/C(C)=N/n1c2nc3ccccc3nc2c2c(=O)n(CC(C)C)c(C)nc21 | -19.8% | 12.6% | -8.62% | > 20.6 µM
O=C(Nc1nnc(SCc2ccccc2F)s1)c1ccco1 | -5.32% | 11.2% | -4.78% | > 20.6 µM
O=C(CCC(=O)CCN1CCCCC1)CCN1CCCCC1 | 13.9% | -120% (active) | 1.96% | > 20.6 µM
COc1ccc(C2C(C#N)=C(N)Oc3cc(C)n(CCN4CCOCC4)c(=O)c32)cc1OC (centres undefined) | 0.457% | 24.9% | 6.24% | > 20.6 µM
COc1ccc(C(=O)N2CCCC(c3ccccc3)C2)cc1 (centres undefined) | -9.81% | 18.5% | 2.57% | > 20.6 µM
COc1ccc(/C(O)=C2\C(=O)C(=O)N(CCN(C)C)C2c2cccc(OC)c2OC)cc1 (centres undefined) | 10.8% | -5.32% | 11.6% | > 20.6 µM
N#CC1=C(C=Nc2ccccc2O)CCC1 | 12.3% | 8.46% | -1.34% | > 20.6 µM
Cc1nc(SCC(N)=O)[nH]c(=O)c1Cc1ccc(OC(C)C)cc1 | 12% | 1.93% | 8.12% | > 20.6 µM
COc1ccc2[nH]c(C)c(C(=O)CN3CCOCC3)c2c1 | 12.7% | -9.22% | -2.66% | > 20.6 µM
CCCSc1nc(O)c(C2OC(=O)c3c2ccc(OC)c3OC)c(=O)n1C (centres undefined) | 17.4% | -4.09% | 3.93% | > 20.6 µM
Cc1cccc(-c2nnc3n2N=C(c2ccc(Br)cc2)CS3)c1 | 11.1% | -1.71% | 7.64% | > 20.6 µM
Fc1ccc(OCCOCCNCC2CCCO2)cc1 (centres undefined) | 12.2% | -14.1% | 21.6% | > 20.6 µM
Cc1ccc(C2/C(=C(/O)c3ccc(OC(C)C)cc3)C(=O)C(=O)N2CCN2CCOCC2)cc1 (centres undefined) | 0.482% | 10.1% | -12.8% | > 20.6 µM
Cc1ccc(C(=O)C2=C(O)C(=O)N(CCN3CCOCC3)C2c2ccccn2)o1 (centres undefined) | -1.65% | 8.69% | 5.67% | > 20.6 µM
Cc1nc2sc(C)c(C)c2c(=O)o1 | -1.58% | 4.96% | -1.71% | > 20.6 µM
CCOc1ccc(-c2nc(C#N)c(NCC(C)C)o2)cc1 | -22.8% | -3.57% | -7.96% | > 20.6 µM
CC/C(=N\O)c1ccc(OC)c(OC)c1 | 4.83% | 2.19% | 3.07% | > 20.6 µM
COc1ccc(C2=Nn3c(nnc3-c3ccccn3)SC2)cc1 | -4.44% | 2.81% | 6.62% | > 20.6 µM
COc1cc(/C=N/n2c(C)nnc2C)cc(OC)c1OC | -12.3% | 10.5% | -4.5% | > 20.6 µM
CCCOc1ccccc1C(=O)NCCCC(=O)O | -0.71% | -4.04% | 8.1% | > 20.6 µM
Cc1cccc(N)c1SC1CCCCC1O (centres undefined) | -3.66% | -1.33% | 2.62% | > 20.6 µM
CCOC(=O)CC(=O)CSc1nc2c(cc1C#N)CCCCC2 | 2.56% | 1.41% | -7.32% | > 20.6 µM
O=C(c1cc(N2CCCCC2)nc2ccccc12)N1CCOCC1 | -15.6% | -13.8% | 4.94% | > 20.6 µM
